RE007 growth inh – less growth of the S. pombe RE007 Vpr strain. 360,000 tested, 0.21% active. S. pombe RE007 Vpr strain, BacTiter-Glo ATP luminescence, 24 h. Potency, µM (series often up to 92.2 µM), usual class: inhibitors; active = well fitted falling curve with a large enough effect; inconclusive = small, poorly fitted or top-dose-only effect; inactive = no such curve, though single readings can be large or run the other way; note: nearly all actives have a fitted effect of over 50% in size
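Fission yeast strain RE007, carrying one chromosomally integrated HIV-1 vpr copy, was seeded at OD 0.01 in PMG+AL medium with 23 nL pinned compound. After 24 h at 30 °C and 99% humidity, viability was read by BacTiter-Glo luminescence.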
TbPYK inhibitor – inhibitors of Trypanosoma brucei pyruvate kinase | Potency, µM (top dose mostly 76.8 µM), hits mostly inhibitors | 410,000 tested, 0.12% active | Q57TT1 | AID 624173 | TbPYK enzyme, Kinase-Glo Plus ATP luminescence, 45 min; note: nearly all actives have a fitted effect of over 50% in size
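Luminescence from Kinase-Glo Plus, added after a 45-minute room-temperature reaction, served as the end-point read-out. The enzyme and substrate were preincubated with compound before ADP (130 uM final) initiated turnover. Concentration-effect curves came from normalized qHTS data.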
LmPK inh – LmPK (Leishmania mexicana) enzyme inhibition; Q27686; purified LmPK, Kinase-Glo ATP luminescence, 1 h; AID 1721; Potency, µM (titrated, usually from 57.5 µM), most hits filed as inhibitors; 290,000 tested, 0.37% active
Target sequence (Q27686 whole entry, looked up): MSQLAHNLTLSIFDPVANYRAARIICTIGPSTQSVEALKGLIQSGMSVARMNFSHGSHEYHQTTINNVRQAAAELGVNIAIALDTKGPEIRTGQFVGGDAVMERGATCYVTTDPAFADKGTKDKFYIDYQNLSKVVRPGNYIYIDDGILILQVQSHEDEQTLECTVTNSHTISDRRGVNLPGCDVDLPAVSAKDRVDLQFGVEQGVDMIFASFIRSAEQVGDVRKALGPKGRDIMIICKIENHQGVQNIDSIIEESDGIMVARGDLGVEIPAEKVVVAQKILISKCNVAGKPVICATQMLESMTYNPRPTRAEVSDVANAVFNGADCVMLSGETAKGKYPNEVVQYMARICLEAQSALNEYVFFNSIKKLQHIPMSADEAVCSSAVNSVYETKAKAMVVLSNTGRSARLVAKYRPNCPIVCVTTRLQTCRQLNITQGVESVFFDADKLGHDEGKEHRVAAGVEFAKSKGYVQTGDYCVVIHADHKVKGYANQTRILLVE
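Kinase-Glo luminescence read after 1 h RT reaction of 0.1 nM LmPK with 0.5 mM PEP and 0.1 mM ADP. Activity scaled between uninhibited and enzyme-free controls.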
NS1 function inh – blocks influenza NS1 protein function. Potency, µM (top dose mostly 46.1 µM). 270,000 tested, 0.4% active; calls by dose curve; note: actives are rising curves; nearly all actives have a fitted effect of over 50% in size
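Growth recovery, yeast-based: influenza A NS1 expressed in S. cerevisiae causes slow growth, and suppressors are detected by OD600. The parent strain without NS1 is used as positive control.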
Each line names hits and unclear results; the compound was inactive in the other large screens. Shown are actives, neighbours in structure and some others; about 0.77% of the full set was active somewhere. Unless noted, calls come from the whole dose curve; as a rule, active = well fitted curve in the direction sought with a large enough effect; inconclusive = small, poorly fitted or top-dose-only effect, or another doubt; inactive = no such curve, though single readings can be large; an effect the other way counts as inactive or inconclusive.

Cc1cccc(C(=O)n2c(=S)nc3ccccn32)c1	RE007 growth inh inconclusive, LmPK inh 12.6µM
CCOc1ccccc1Nc1ccc(N)cc1S(=O)(=O)O	none (no result: RE007 growth inh, TbPYK inhibitor, LmPK inh)
S=c1[nH]nc(-c2ccco2)n1C1CCCCC1	TbPYK inhibitor inconclusive, LmPK inh 25.1µM, NS1 function inh inconclusive
CC#CCN1c2ccccc2[C@]23C[C@@H](C(=O)OC)N(S(=O)(=O)c4ccc(C(F)(F)F)cc4)C2=NC(C(=O)OC)=C(C(=O)OC)[C@H]13	none (no result: RE007 growth inh, TbPYK inhibitor, NS1 function inh)
Cc1cccc(N2C(=O)CC(N3CCC(c4nc5ccccc5[nH]4)CC3)C2=O)c1 (stereo unspecified)	RE007 growth inh 28.2µM
O=C(CCNc1ccc(F)cc1)c1ccco1	RE007 growth inh 6.31µM
C=CCN1CCc2cccc3c2[C@H]1Cc1ccc(O)c(O)c1-3	RE007 growth inh inconclusive, TbPYK inhibitor inconclusive, LmPK inh 1.58µM
O=C(Nc1nc(-c2ccc(S(=O)(=O)N3CCCC3)cc2)cs1)C1COc2ccccc2O1 (stereo unspecified)	NS1 function inh 7.94µM
Cn1c(-c2ccc(S(=O)(=O)N3CCCC3)cc2)csc1=Nc1ccc(Cl)c(Cl)c1	none (no result: RE007 growth inh, LmPK inh, NS1 function inh)
N/C(=N\OC(=O)/C=C/c1ccccc1)c1ccc(Cl)cc1	none
CCCCN(CC)C(=O)c1nn(C)c2c1CSc1ccccc1-2	none (no result: RE007 growth inh, LmPK inh, NS1 function inh)
COc1cc(/C=N/n2c(C3CCCCC3)n[nH]c2=S)cc(Br)c1O	TbPYK inhibitor 7.94µM
O=C1C=CC(=O)N1c1ccc(-c2nc3ccccc3o2)cc1	RE007 growth inh 6.31µM, TbPYK inhibitor 11.2µM (no result: LmPK inh, NS1 function inh)
Cc1cc(O)c2c(c1)OC1(C)CCC3C(C)(C)CCCC34COC2C14 (stereo unspecified)	none (no result: RE007 growth inh, LmPK inh, NS1 function inh)
S=c1[nH]nc(CSCc2ccccc2Cl)n1C1CCCCC1	TbPYK inhibitor inconclusive, LmPK inh inconclusive (no result: NS1 function inh)
O=[N+]([O-])c1cc([N+](=O)[O-])c2oc(-c3ccccc3)c(Br)c2c1O	RE007 growth inh 28.2µM
O=S(=O)(O)C(F)(F)C(F)(F)C(F)(F)C(F)(F)C(F)(F)C(F)(F)C(F)(F)C(F)(F)F	none (no result: RE007 growth inh, LmPK inh, NS1 function inh)
CCCCC(CC(O)COCCC)c1n[nH]c(=S)n1-c1ccccc1 (stereo unspecified)	TbPYK inhibitor 11.2µM, LmPK inh inconclusive
CS(=O)c1ccccc1O (stereo unspecified)	none
O=[N+]([O-])c1ccc(C2CC(c3ccccc3)=Nc3ccccc3S2)cc1 (stereo unspecified)	none (no result: RE007 growth inh)
CC(=O)c1cc2c(=O)c3cc(C)ccc3oc2nc1C	LmPK inh 14.1µM
O=C1C(=Cc2ccccc2Cl)CCc2ccccc21	TbPYK inhibitor 31.6µM (no result: LmPK inh, NS1 function inh)
Cc1ccc(C(C[N+](=O)[O-])c2c(N)n(C)c(=O)n(C)c2=O)cc1 (stereo unspecified)	RE007 growth inh inconclusive
CCCCCC(O)CCc1n[nH]c(=S)n1-c1ccccc1 (stereo unspecified)	TbPYK inhibitor 4.47µM, LmPK inh inconclusive
COc1ccc(/C=N/N=C2/NC(=O)C(CC(=O)O)S2)cc1OCc1ccccc1Cl (stereo unspecified)	TbPYK inhibitor inconclusive, LmPK inh inconclusive
COc1cc(C(C[N+](=O)[O-])c2c(N)n(C)c(=O)n(C)c2=O)ccc1O (stereo unspecified)	RE007 growth inh inconclusive
Nn1c(-c2ccco2)n[nH]c1=S	none
Cc1ccc(S(=O)(=O)N2CCc3nc(-c4ccccc4)c4c(c3C2)CO[C@@H](C)C4)cc1	none (no result: RE007 growth inh, TbPYK inhibitor, NS1 function inh)
S=c1[nH]nc(-c2ccco2)n1-c1cccc2ccccc12	TbPYK inhibitor 2.82µM, LmPK inh 7.94µM
O=C(Nc1cccc(S(=O)(=O)N2CCOCC2)c1)c1c2c(nc3ccccc13)CCC2	NS1 function inh 3.98µM
Cc1ccc2oc3nc(C)c(C(=O)O)cc3c(=O)c2c1	TbPYK inhibitor inconclusive, LmPK inh 15.8µM
O=C(O)c1c(-c2c3ccc(=O)cc-3oc3cc(O)ccc23)cc2ccccc2c1-c1ccccc1	none (no result: RE007 growth inh, TbPYK inhibitor, LmPK inh)
COc1cc(OC)c(NC(=O)N2CCc3c(sc4c3CCCC4)C2c2ccccc2)cc1Cl (stereo unspecified)	none (no result: RE007 growth inh, LmPK inh, NS1 function inh)
COc1ccc2c(c1)CC/C(=C/c1ccco1)C2=O	LmPK inh inconclusive
COc1ccccc1-n1c(-c2ccco2)n[nH]c1=S	TbPYK inhibitor 10µM, LmPK inh inconclusive
O=C(O)CC(NS(=O)(=O)c1ccc(Br)s1)c1ccccc1 (stereo unspecified)	none (no result: RE007 growth inh, LmPK inh, NS1 function inh)
COc1ccc(-c2cc3ncc(-c4ccccc4)c(N)n3n2)cc1	LmPK inh 15.8µM
CCCOc1ccc(CCc2n[nH]c(=S)n2-c2ccccc2)cc1	TbPYK inhibitor inconclusive
NCCSCc1ccccc1Cl	none (no result: RE007 growth inh, TbPYK inhibitor, LmPK inh)
CCC(C)(C)c1ccc(OCCCC[n+]2ccc(C)cc2)c(C(C)(C)CC)c1	RE007 growth inh inconclusive (no result: NS1 function inh)
O=C1/C(=C/c2ccncc2)CCc2ccccc21	RE007 growth inh inconclusive, TbPYK inhibitor inconclusive, LmPK inh 12.6µM
C[C@H](CN1c2ccccc2Sc2cccnc21)N(C)C	none (no result: RE007 growth inh, LmPK inh, NS1 function inh)
O=C(O)C[SH+]CC(=O)O.O=C(O)C[SH+]CC(=O)O.[Cu]	none (no result: RE007 growth inh, TbPYK inhibitor, LmPK inh)
Cc1ccccc1-c1cc2c(nn1)-c1ccccc1C2=O	LmPK inh 5.01µM
Cc1cccn2cc(-c3ccc(F)cc3)nc12	RE007 growth inh inconclusive, LmPK inh 15.8µM
O=c1cc(-c2ccccc2Cl)oc2ccc([N+](=O)[O-])c(O)c12	none
O=C(/C=C/c1cccs1)N1CCc2ccccc21	TbPYK inhibitor inconclusive, LmPK inh 14.1µM (no result: RE007 growth inh)
COC(=O)C1=C(C)NC(=O)/C1=C\c1cc(C)n(-c2ccccc2C)c1C	RE007 growth inh 15.8µM
CCCN1CCc2cc(O)cc3c2C1Cc1ccc(O)c(O)c1-3 (stereo unspecified)	none (no result: RE007 growth inh, TbPYK inhibitor, LmPK inh)
Cn1cccc1/C=C1\CCc2ccccc2C1=O	RE007 growth inh 35.5µM, TbPYK inhibitor inconclusive, LmPK inh inconclusive (no result: NS1 function inh)
C=CCn1c(CSc2ccc(C)cc2)n[nH]c1=S	TbPYK inhibitor 3.98µM
c1csc(-c2nc(CN3CCSCC3)cs2)c1	TbPYK inhibitor inconclusive, LmPK inh 15.8µM
S=c1[nH]nc(-c2ccco2)n1-c1ccc(Cl)cc1	TbPYK inhibitor inconclusive, LmPK inh 17.8µM
Cc1cccc(C(=O)N2CCCCCC2)c1	none
O=C1c2ccccc2-c2nnc(-c3ccc(F)cc3)cc21	TbPYK inhibitor inconclusive, LmPK inh 5.01µM (no result: NS1 function inh)
S=c1[nH]nc(-c2ccc(Br)cc2)n1-c1ccc(Br)cc1	TbPYK inhibitor inconclusive, LmPK inh inconclusive
Cn1c(N)c(C(C[N+](=O)[O-])c2ccccc2Cl)c(=O)n(C)c1=O (stereo unspecified)	RE007 growth inh 39.8µM (no result: LmPK inh, NS1 function inh)
CCNC(C)(C)[C@@H](SS)c1ccc(Br)cc1	none (no result: RE007 growth inh, TbPYK inhibitor, LmPK inh)
COc1cccc(F)c1C(C[N+](=O)[O-])c1c(N)n(C)c(=O)n(C)c1=O (stereo unspecified)	RE007 growth inh 15.8µM
COC(=O)C1=C(C)NC(=O)/C1=C\c1cc(C)n(-c2ccccc2F)c1C	none

From PubChem BioAssay
